This note sets out measurements from PubChem BioAssay (EPA / NIEHS).

Inconclusive results are not listed. Activity calls are given as the source filed them. How the source made its calls, unless noted: active means hit-call score of the fitted dose curve at least 0.9, where 1 is the maximum; inconclusive means response in the unintended direction; inactive means score below 0.9.

Assay [1] is described as follows: Tanguay_ZF_120hpf_PE_legacy: (Legacy) Oregon State University Tanguay Lab 120 Hour Post-fertilization zebrafish Assay for Pericardial Edema (AID 2283640).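 On AC50: potency for increased incidence of pericardial edema versus DMSO baseline.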 A digest of the protocol: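 Embryos from wild-type 5D adults were staged, then dosed in 0.64% DMSO. They were kept sealed in the dark at 28C until 120 hpf. Pericardial edema was then recorded as present or absent.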

Assay [2] in a line: Tanguay_ZF_120hpf_BRAI_legacy: (Legacy) Oregon State University Tanguay Lab 120 Hour Post-fertilization zebrafish Assay for Brain Malformation (AID 2283641). A digest of the protocol: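 Wild-type 5D larvae, static waterborne exposure to 120 hpf, 28C, 0.64% v/v DMSO. Brightfield scoring of brain defects, binary; dead embryos excluded. Positive ctrl 5uM trimethyltin chloride.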

Assay [3] is described as follows: Tanguay_ZF_120hpf_PFIN_legacy: (Legacy) Oregon State University Tanguay Lab 120 Hour Post-fertilization zebrafish Assay for Pectoral Fin Malformation (AID 2283648).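 Further: each larva judged yes or no for fin defect by brightfield with dead larvae skipped.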 Put shortly: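 Binary pectoral fin malformation call at 120 hpf by brightfield microscopy; 5D wild-type zebrafish, chorion removed at 4 hpf, one embryo per well from 6 hpf, static exposure at 28C; DMSO (0.64% final) as baseline.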

Assay [4] is described as follows: Tanguay_ZF_120hpf_PIG_legacy: (Legacy) Oregon State University Tanguay Lab 120 Hour Post-fertilization zebrafish Assay for Pigmentation Malformation (AID 2283650).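 Further: dechorionated Tropical 5D zebrafish embryos exposed singly from 6 to 120 hpf.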 Put shortly: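 Brightfield scoring of pigmentation malformation at 120 hpf, recorded as binary present/absent per larva. Exposure: dechorionated 5D wild-type embryos, one per well, static from 6 hpf at 28C, final DMSO 0.64% (vol/vol). Dead embryos not scored.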

Assay [5] can be described thus: Tanguay_ZF_120hpf_CIRC_legacy: (Legacy) Oregon State University Tanguay Lab 120 Hour Post-fertilization zebrafish Assay for Circulatory Malformation (AID 2283651). Put shortly: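 Binary circulatory malformation call at 120 hpf by brightfield imaging of zebrafish larvae; chorion removed at 4 hpf, static exposure from 6 hpf in sealed dark plates at 28C, final DMSO 0.64%; non-mortality endpoints skipped if embryo died.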

Assay [6] is described as follows: Tanguay_ZF_120hpf_SOMI_legacy: (Legacy) Oregon State University Tanguay Lab 120 Hour Post-fertilization zebrafish Assay for Somite Malformation (AID 2283647). Put shortly: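 Read-out: presence or absence of somite malformation in 120 hpf larvae, gain-of-signal relative to DMSO baseline. Embryos lacked chorion (pronase, 4 hpf) and were exposed statically from 6 hpf at 28C; dead larvae not scored.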

The nature of assay [7]: Tanguay_ZF_120hpf_CFIN_legacy: (Legacy) Oregon State University Tanguay Lab 120 Hour Post-fertilization zebrafish Assay for Caudal Fin Malformation (AID 2283649). Put shortly:
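Binary presence or absence of caudal fin malformation at 120 hpf, read by brightfield microscopy, with DMSO as baseline. Larvae came from 5D wild-type embryos exposed statically from 6 hpf at 28C after pronase dechorionation.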

Read-out in assay [8]: kallikrein-3 (KLK3), KLK3 (gene 354)
In words: LTEA_HepaRG_KLK3: Life Technologies and Expression Analysis (LTEA) Assay for kallikrein-3 (KLK3) using HepaRG (AID 2283652; active means hit-call score of the fitted dose curve at least 0.9, where 1 is the maximum; inactive means score below 0.9). The note with it: mRNA level, 48 h; actives raise or lower the signal. The protocol:
(§1) LTEA_HepaRG is a cell based, multiplexed-readout assay that uses HepaRG, a human liver cell line, with measurements taken at 48 hours after chemical dosing on a 96-well plate.LTEA_HepaRG_KLK3 is one of 102 assay component(s) measured in the LTEA HepaRG cell culture assay. It is a marker of Cellular remodeling.Data from the assay component LTEA_HepaRG_KLK3 was analyzed into 1 endpoint. This assay endpoint, LTEA_HepaRG_KLK3, was analyzed with bidirectional fitting relative to DMSO as the negative control and baseline of activity. Using a type of inducible reporter, measures of mRNA induction for gain or loss-of-signal activity can be used to understand regulation of transcription factor activity. To generalize the intended target to other relatable targets, this assay endpoint is annotated to the protease intended target family, where the subfamily is Cellular remodeling.
(§2) A total of 1060 chemcials from the ToxCast library were tested in eight-point concentration-response experiments. Cell culture and cytotoxicity assays were conducted at Thermo Fisher Scientific's Custom Services facility (Madison, WI). A single lot of human HepaRG cells (Thermo Fisher Scientific, Frederick, MD) was used for the cell culture experiments. 96-well format collagen type I coated plates of human HepaRG cells were prepared using established methods. Briefly, cryopreserved HepaRG cells were thawed, plated at a density of approximately 100,000 cells/well in HepaRG Thaw, Plate, and General Purpose media (HPRG770, Thermo Fisher Scientific), and incubated for 48 hours. 0.5% DMSO was selected as vehicle control to balance the requisite need of DMSO in HepaRG cultures to maintain differentiation (for example, baseline metabolism, proportions of hepatocytes vs. cholangiocytes), while enabling further hepatic receptor pathway activation (for example, PXR and CAR) in response to chemical exposure. 48 hours after plating, the culture medium was replaced with HepaRG Serum-Free Incudtion Media. Cells were exposed to each test chemical in duplicate and maintained in CO2 incubators for another 48 hours. Chemical plates were thawed to room temperature and 200x concentrations of treatment groups were prepared. 8-point conentration-reponse curves were made with the highest exposure at 100 uM, followed by half-log dilutions, all in 0.5% DMSO. Each test plate contained variouse controls, induction positive controls (1mM phenobarbital), cytotoxicity positive controls ([…] aflatoxin B1), vehicle controls (0.5% DMSO), and total lysis controls (0.5% DMSO). Cell morphology images were taken using an Essen IncuCyte FLR automated microscope, with six 96-well plates imaged in about 24 minutes. Images were captured and exported and JPEG files. Spent culture media was transfered to black-well plates for the LDH assay, and remaining media was sorted at -80 C for later use. Cells were treated with RLT buffer and frozen until shipped for gene expression analysis. Total RNA was isolated from the cell suspension in 75 uL of Buffer RLT (Qiagen, Germantown, MD 20874) by Quintiles/Expression Analysis (Durham, NC) using a custom isolation procedure. Total RNA from each plate well was transferred to a preamplification plate. Fluidigm's 96.96 Dynamic ArrayTM (Fluidigm, Amsterdam, the Netherlands) technology was used for gene expression analyses by quantitative reverse transcription polymerase chain reaction (qRT-PCR, performed by Quintiles/Expression Analysis, Durham, NC)89. […]

Read-out in assay [9]: solute carrier (SLC22A6), SLC22A6 (gene 9356)
In words: LTEA_HepaRG_SLC22A6: Life Technologies and Expression Analysis (LTEA) Assay for solute carrier (SLC22A6) using HepaRG (AID 2283653; active means hit-call score of the fitted dose curve at least 0.9, where 1 is the maximum; inactive means score below 0.9). The settings on record: mRNA level, 48 h; actives raise or lower the signal. The protocol:
as §1, with “plate.LTEA_HepaRG_SLC22A6” for “plate.LTEA_HepaRG_KLK3”, “NR mediated transport.Data” for “Cellular remodeling.Data”, “LTEA_HepaRG_SLC22A6” for “LTEA_HepaRG_KLK3”, “LTEA_HepaRG_SLC22A6,” for “LTEA_HepaRG_KLK3,”, “transporter” for “protease”, “organic anion transporter.” for “Cellular remodeling.”
as §2, with “NC)89. Standard TaqManTM Assays (Applied Biosystems/ThermoFisher Scientific, Foster City, CA) were used to assess the expression of 93 genes selected based on their selectivity and sensitivity to important hepatic receptors known to be modulated by environmental chemicals; importance in human hepatocyte functionality; and hepatotoxicity.” for “NC)89.”

`Oc1ccc2c(c1)OC[C@@H](N1CCC(O)(c3ccc(F)cc3)CC1)[C@H]2O`: the outcome in [1], in [2], in [3], in assay [4] and in [5] was inactive.

For the compound `NS(=O)(=O)c1cc2c(cc1Cl)NCNS2(=O)=O`, the call in assay [2], in [6], in [3], in assay [4] and in [5] was inactive.

In the case of `NCC1(Cc2noc(=O)[nH]2)CCCCC1`, the call in assay [1], in assay [3], in assay [4] and in assay [5] was inactive.

On to `C=CCc1ccc(O)c(OC)c1`, for which the call in assay [1], in [2], in assay [3], in assay [7], in assay [4] and in [5] was inactive.

On to `CCCCCCCCCCCCCCCC`, for which the outcome in assay [1], in assay [3], in assay [7], in assay [4] and in assay [5] was inactive.

Consider `Cc1c(C(=O)O)c(O)cc2c1C(=O)c1c(O)c([C@@H]3O[C@H](CO)[C@@H](O)[C@H](O)[C@H]3O)c(O)c(O)c1C2=O`, for which the call in assay [1], in [6], in assay [3], in [7] and in [4] was inactive.

As to `CCCCCCCCCCO`, the compound was called inactive in assay [1], in assay [2], in assay [3], in assay [7], in assay [4] and in [5].

As to `Cc1oc(-c2ccccc2)nc1CCOc1cccc2c1ccn2CCC(=O)O`, the result in [1], in assay [2], in assay [3], in assay [4] and in assay [5] was inactive.

With `C[C@]12C=CC(=O)C=C1CC[C@@H]1[C@@H]2C(=O)C[C@@]2(C)[C@H]1CC[C@]2(O)C(=O)CO`, the outcome in assay [2], in assay [3], in [7] and in [5] was inactive.

Regarding `CNC(=O)[C@H]1O[C@@H](n2cnc3c(NCc4cc(Cl)ccc4OCc4cc(C)no4)ncnc32)[C@H](O)[C@@H]1N`, the compound was classed as inactive in assay [1], in assay [7], in assay [4] and in assay [5].

Take `Cc1ccc(C)c(O)c1C`: the compound was called inactive in [1], in [3], in assay [4] and in assay [5].

Take `Cc1cc(=O)[nH]c(=S)[nH]1`: the outcome in assay [1], in assay [2], in assay [3], in [4] and in [5] was inactive.

Consider `CC(=O)OC/C=C(\C)CCC=C(C)C`, for which the compound was classed as inactive in assay [1], in assay [2], in assay [3], in assay [4], in assay [5] and in assay [8]. In addition, the compound was called inactive in assay [9].

As for `CC1=C(/C=C/C(C)=C/C=C/C(C)=C/CO)C(C)(C)CCC1`, the outcome in [1], in assay [3], in assay [4] and in assay [5] was inactive.

In the case of `NCCO`, the compound was classed as inactive in assay [1], in assay [2], in assay [3], in [7], in [4] and in assay [5].

Consider `CC(=O)Oc1ccccc1C(=O)O`, for which the outcome in assay [1], in assay [2], in assay [3], in assay [4] and in [5] was inactive.

`Cc1ccc(Cl)cc1`: the call in [1], in assay [2], in [3], in assay [8] and in assay [9] was inactive.

In the case of `COc1cc(-c2nc(NC(=O)c3cc4cc(C)cc(C)c4n3CC(=O)O)sc2CCC2CCCCC2)c(OC)cc1Cl`, the outcome in [1], in assay [2], in assay [3], in [4] and in assay [5] was inactive.

Take `NC(=O)Cn1c(=O)cc(CCN2CCN(c3nccc4sccc34)CC2)c2ccc(F)cc21`: the compound was classed as inactive in [1], in assay [3] and in [5].

`FC(F)(F)C(F)(F)C(F)(F)C(F)(F)C(F)(F)C(F)(F)CCI`: the compound was classed as inactive in [1], in assay [2], in assay [3] and in [5].

For the compound `Oc1ccc2ccccc2c1N=Nc1ccccc1`, the half-maximal activity concentration (AC50) (in general, the midpoint of the concentration-response curve, whichever way the signal moves) in assay [1] is 35.2 µM (active). Moreover, the compound was called inactive in assay [6], in assay [3], in assay [4], in assay [5] and in assay [9].

`O=C(N[C@@H](Cc1ccccc1)[C@@H](O)C(=O)N1C[C@@H](O)[C@@H](O)C1)c1cc2cc(Cl)ccc2[nH]1`: the compound was called inactive in assay [1], in [2], in assay [3], in [4] and in [5].

As for `CC(CO)OC(C)CO` (stereo not drawn) (tested in a mixture with another compound), the call in assay [1], in assay [3] and in [4] was inactive.

Regarding `C1CCC(SSC2CCCCC2)CC1`, the compound was called inactive in [1], in [2], in [3], in [7], in [8] and in assay [9].

Take `CC=Cc1ccc(O)c(OC)c1`: the result in assay [1], in assay [3] and in [4] was inactive.

As for `Cc1ccc(N(C)C)cc1`, the compound was called inactive in assay [3], in assay [4] and in [5].
